# Results: PubChem BioAssay AID588727 (Southern Research Specialized Biocontainment Screening …, 2011)
# Out of some 350,000 compounds screened, about 450 (0.13%) were called active. The rule behind the calls is not given here. Not all results are given here. Potency and affinity values are given separately.
# Assay: inhibitors of VEEV TC-83 cytopathic effect, confirmation, Vero cells (AID 588727)
# Conditions: VEEV TC-83 cytopathic effect inhibition, at 20 µM
# [1] = stronger effect = higher value unless noted
smiles,measurement,setting,value
Cc1ccc(S(=O)(=O)Nc2cccc3cccnc23)cc1,inhibition,[1],5.25% (inactive)
Cc1ccc(NS(=O)(=O)c2cccc3cccnc23)c(Cl)c1,inhibition,[1],1.97% (inactive)
O=S1(=O)N=C2CCCCCN2C(c2ccc(Cl)cc2)N1 (configuration not stated),inhibition,[1],0.81% (inactive)
CCCCN1C(Nc2ccccc2)=NC[C@@H]1C,inhibition,[1],0.29% (inactive)
COc1ccc(C(C(=O)NC2CCCC2)N(C(=O)c2ccco2)c2ccc(OC)c(OC)c2)cc1 (configuration not stated),inhibition,[1],0.66% (inactive)
CC(C)NC(=O)N(C)C[C@@H]1Oc2c(NS(=O)(=O)c3ccccc3)cccc2C(=O)N([C@@H](C)CO)C[C@@H]1C,inhibition,[1],0.31% (inactive)
O=c1nc(/C=C/c2ccc(O)c(O)c2)oc2ccccc12,inhibition,[1],1.28% (inactive)
COc1ccc(/C=C/c2nc3ccccc3c(=O)o2)cc1,inhibition,[1],3.84% (inactive)
O=C1NC(=O)c2cc(NC(=O)c3cccc4ccccc34)ccc21,inhibition,[1],2.09% (inactive)
CC12CCC(=O)CC1CCC1C2CCC2(C)C1CCC2(O)C(=O)CO (configuration not stated),inhibition,[1],10.6% (inactive)
C[C@]1(O)CCC2C3CC[C@@H]4CC(=O)CC[C@]4(C)C3CC[C@@]21C (some centres not stated),inhibition,[1],inactive
Cn1cc(CN2CCC(CO)CC2)c(-c2ccc(Oc3ccccc3)cc2)n1,inhibition,[1],0.54% (inactive)
Cn1cc(CN2CCC(O)CC2)c(-c2ccc(Oc3ccccc3)cc2)n1,inhibition,[1],1.33% (inactive)
COc1cccc(CN2CC(C(=O)NCCCn3ccnc3C)CCC2=O)c1 (configuration not stated),inhibition,[1],0.67% (inactive)
CC(C)c1nnc(SCC(=O)N2CCc3ccccc32)n1N,inhibition,[1],inactive
COc1ccc(/C=C/C(=O)c2c(C)nc3ccccn23)cc1,inhibition,[1],5.86% (inactive)
C/C(=N\NC(=O)c1c(C)nc2ccccn12)c1cccc([N+](=O)[O-])c1,inhibition,[1],0.31% (inactive)
Cc1ccc(S(=O)(=O)NNC(=O)c2sc(NS(=O)(=O)c3ccccc3)nc2C)cc1,inhibition,[1],2.55% (inactive)
CC(=O)c1cccc(NC(=O)CSc2nc3ccccc3c(=O)n2CCCN2CCOCC2)c1,inhibition,[1],8.56% (inactive)
COc1ccc(CNC(=O)C(C)Sc2nc3ccccc3c(=O)n2CCCN2CCOCC2)cc1 (configuration not stated),inhibition,[1],0.34% (inactive)
Cc1ccc2nnnc(-c3ccccc3)c2c1,inhibition,[1],0.17% (inactive)
c1ccc(-c2nnnc3ccccc23)cc1,inhibition,[1],0.46% (inactive)
COC(c1ccccc1)c1nc2ccccc2[nH]c1=O (configuration not stated),inhibition,[1],0.57% (inactive)
O=C(CCCSc1nc2ccccc2[nH]1)Nc1ccccc1,inhibition,[1],inactive
COc1cc(NC(=S)NC(=O)c2c(OC)cccc2OC)ccc1NC(=O)c1cccs1,inhibition,[1],3.81% (inactive)
COc1cc(NC(=S)NC(=O)c2cc(C)cc(C)c2)ccc1NC(=O)c1cccs1,inhibition,[1],8.93% (inactive)
Cc1ccc(Cl)cc1Nc1nc(N2CCOCC2)nc(N2CCOCC2)n1,inhibition,[1],inactive
Cc1ccc(C(=O)CC(=O)c2cccc(F)c2)c(O)c1,inhibition,[1],1.73% (inactive)
Cc1ccc(O)c(C(=O)CC(=O)c2ccc(C(C)(C)C)cc2)c1,inhibition,[1],2.3% (inactive)
O=C(CC(=O)c1ccccc1O)c1cccc(F)c1,inhibition,[1],2.48% (inactive)
CC(C)(C)c1ccc(C(=O)CC(=O)c2cc(Cl)ccc2O)cc1,inhibition,[1],1.44% (inactive)
CCN(CC)C(=O)Cn1cc(S(=O)(=O)CC(=O)N2CCOCC2)c2ccccc21,inhibition,[1],1.34% (inactive)
CCc1cccc(CC)c1-n1c(SCc2cc(=O)n3ccsc3n2)nnc1-c1cccnc1,inhibition,[1],inactive
CN(C(=O)COC(=O)/C=C/c1ccc(S(=O)(=O)N2CCc3ccccc32)cc1)C1CCS(=O)(=O)C1 (configuration not stated),inhibition,[1],0.84% (inactive)
CC(CCc1ccccc1)OS(N)(=O)=O (configuration not stated),inhibition,[1],"0.425% [measured here: 10K pilot screen inhibition, stronger effect = higher value]"
same,outcome,[1],inactive
Cc1n[nH]c(C)c1CCNCc1ccc(OCC(O)CN2CCCCC2)cc1 (configuration not stated),inhibition,[1],0.96% (inactive)
OC(COc1ccc(CNCCc2ccccc2F)cc1)CN1CCCCC1 (configuration not stated),inhibition,[1],4.19% (inactive)
N/C(=N\OCc1ccc([N+](=O)[O-])cc1)c1ccccn1,inhibition,[1],0.33% (inactive)
CC(=O)Nc1ccccc1C(=O)OCC(=O)c1ccccc1Cl,inhibition,[1],"0.205% [measured here: 10K pilot screen inhibition, stronger effect = higher value]"
same,outcome,[1],inactive
CNC(=S)NCc1ccc2[nH]c3c(c2c1)CCCC3,inhibition,[1],0.13% (inactive)
CC(C)CC(=O)NCc1ccc2[nH]c3c(c2c1)CCCC3,inhibition,[1],1.23% (inactive)
CC(C)C[C@H]1CNC(=S)N1CC1CCN(CCCCc2ccccc2)CC1,inhibition,[1],inactive
COc1cccc(N2C(=O)C3CCCN3C2c2cccs2)c1 (configuration not stated),inhibition,[1],1.22% (inactive)
O=C1C2CCCN2C(c2cccs2)N1c1ccc(F)cc1 (configuration not stated),inhibition,[1],inactive
CN(c1ccc(OCC(=O)Nc2cc(Cl)ccc2C(=O)O)cc1)S(=O)(=O)c1ccc(F)cc1,inhibition,[1],1.87% (inactive)
CC(=O)Nc1ccc(S(=O)(=O)N(C)c2ccc(OCC(=O)Nc3ccccc3C(C)=O)cc2)cc1,inhibition,[1],11% (inactive)
CC(C)CN(C(=O)COc1ccc(C(C)(C)C)cc1)C1CCS(=O)(=O)C1 (configuration not stated),inhibition,[1],12.2% (inactive)
CN(C)N=Nc1nc2c(c(=O)n(C)c(=O)n2C)n1C,inhibition,[1],inactive
CN(C)N=Nc1nc2c([nH]1)c(=O)n(C)c(=O)n2C,inhibition,[1],1.78% (inactive)
CN(C(=O)c1cccc(NC(=O)Cc2ccc(NC(=O)C3CCN(C(=O)C4CC4)CC3)cc2)c1)C1CCCCC1,inhibition,[1],0.89% (inactive)
O=C(CSc1nccn1-c1ccc(Cl)cc1)NCc1ccc2c(c1)OCO2,inhibition,[1],3.2% (inactive)
CCOC(=O)Cc1nnc(Nc2cccc(O)c2)c2ccccc12,inhibition,[1],4.42% (inactive)
O=C(Cc1c(Cl)cccc1Cl)OCc1ccccn1,inhibition,[1],1.24% (inactive)
O=C(CN(CC1CCCO1)C(=O)CNS(=O)(=O)c1ccc(Cl)cc1)NCc1ccc(F)cc1 (configuration not stated),inhibition,[1],3.94% (inactive)
COc1cc2nc(N3CCN(C(=O)c4ccco4)CC3)nc(N)c2cc1OC,inhibition,[1],23.2% (inactive)
COc1cc2nc(N3CCN(c4cc(C)ccc4C)CC3)nc(N)c2cc1OC,inhibition,[1],inactive
COC(=O)C1CCN(C(=O)COC(=O)CC(NC(N)=O)c2ccc(Cl)cc2)CC1 (configuration not stated),inhibition,[1],1.27% (inactive)
CSc1nnc2c(n1)OC(c1ccc(C(=O)O)cc1)N(C(C)=O)c1ccccc1-2 (configuration not stated),inhibition,[1],0.04% (inactive)
COc1ccc(NC(=O)c2ccco2)c([N+](=O)[O-])c1,inhibition,[1],inactive
O=c1c2c([nH]c3ccccc13)CCCC2,inhibition,[1],0.1% (inactive)
O=c1c2c([nH]c3ccccc13)CCCCC2,inhibition,[1],2.45% (inactive)
Fc1ccc(NC(=S)NCc2ccc3c(c2)OCO3)cc1,inhibition,[1],1.24% (inactive)
COc1ccc(CCNC(=O)Cn2c(=O)oc3cc(Cl)ccc32)cc1OC,inhibition,[1],1.85% (inactive)
CC1CCCCC1NC(=O)/C(C#N)=C/c1ccccc1F (configuration not stated),inhibition,[1],10.5% (inactive)
O=C(/C=C/c1ccccc1[N+](=O)[O-])NC1CCCC1,inhibition,[1],inactive
COCCNC(=O)/C(C#N)=C/C=C/c1ccccc1[N+](=O)[O-],inhibition,[1],55.2% (inactive)
N#C/C(=C\c1ccccc1[N+](=O)[O-])C(=O)NC1CCCCC1,inhibition,[1],6.23% (inactive)
Cc1ccc(-c2nn(-c3ccccc3)cc2/C=N/n2c(-c3ccncc3)n[nH]c2=S)cc1,inhibition,[1],0.07% (inactive)
COc1cc(C(=O)NNC(=O)CCOc2ccccc2)cc(OC)c1OC,inhibition,[1],inactive
O=C(COc1ccc(-c2ccccc2)cc1)NNC(=O)NC1CCCCC1,inhibition,[1],0.67% (inactive)
N#Cc1c(NC(=O)c2ccc(Cn3cc(Br)cn3)o2)sc2c1CCCCCC2,inhibition,[1],inactive
COCC1CCCCN1C(=O)c1cccc(OC2CCN(C(=O)C3CC3)CC2)c1 (configuration not stated),inhibition,[1],inactive
COc1ccc(C(=O)NCc2ccc(F)cc2)cc1S(=O)(=O)N1CCCC1,inhibition,[1],10.6% (inactive)
Cc1cc(OC(=O)c2cc(Cl)nc3ccccc23)ccc1Cl,inhibition,[1],2.81% (inactive)
CSCCC(NS(=O)(=O)c1ccc2[nH]c(=O)c(=O)[nH]c2c1)C(=O)O (configuration not stated),inhibition,[1],inactive
CCNC(=O)C1CCCc2c1[nH]c1ccc(Cl)cc21 (configuration not stated),inhibition,stronger effect = higher value,0.89% (inactive)
same,inhibition,"measured here: 10K pilot screen inhibition, stronger effect = higher value",1.04%
CCOC(=O)C1CCCc2c1[nH]c1ccc(Cl)cc21 (configuration not stated),inhibition,[1],0.82% (inactive)
COc1ccc(-c2nn(-c3ccccc3)cc2/C=C/C(=O)N2CCOCC2)cc1OC,inhibition,[1],7.65% (inactive)
Cc1cc(C)cc(N(C(=O)c2ccc(Br)o2)C2C=CS(=O)(=O)C2)c1 (configuration not stated),inhibition,[1],inactive
O=[N+]([O-])c1cccc(/C=N/Nc2nc(NCc3ccccc3)nc(N3CCOCC3)n2)c1,inhibition,[1],2.74% (inactive)
O=[N+]([O-])c1ccc(/C=N/Nc2nc(NCc3ccccc3)nc(N3CCOCC3)n2)cc1,inhibition,[1],3.18% (inactive)
COc1ccc2c(c1)OC[C@H]1[C@H]2N2C(=O)c3cc(Br)ccc3NC(=O)[C@@]2(C)[C@H]1c1ccccc1,inhibition,[1],1.07% (inactive)
O=c1[nH]ncc(N2CCCC2)c1Cl,inhibition,[1],inactive
CC(=O)c1cc(C)ccc1OC(=O)c1ccco1,inhibition,[1],inactive
CC(NC(=O)c1cccc(S(=O)(=O)N2CCN(Cc3ccccc3)CC2)c1)c1ccc(Br)cc1 (configuration not stated),inhibition,[1],2.86% (inactive)
O=C(CCCN1C(=O)/C(=C/c2ccco2)SC1=S)Nc1cccc(C(=O)O)c1,inhibition,[1],11.7% (inactive)
COc1ccc(NC(=O)CCCN2C(=O)/C(=C\c3ccco3)SC2=S)cc1,inhibition,[1],13.5% (inactive)
O=C(CC(CC(=O)c1ccccc1)c1ccccc1)c1ccccc1,inhibition,[1],1.3% (inactive)
O=C(CC(C(=O)c1ccccc1)c1ccccc1)c1ccccc1 (configuration not stated),inhibition,[1],12.6% (inactive)
CC(=O)N/C(=C/c1ccc(OS(=O)(=O)c2ccc(C)cc2)cc1)C(=O)NCCCO,inhibition,[1],inactive
CNC(=O)N1c2ccccc2C=Cc2ccccc21,inhibition,[1],1.28% (inactive)
NC(=O)N1c2ccccc2C=Cc2ccccc21,inhibition,[1],0.99% (inactive)
same,outcome,[1],inactive
COc1ccc(OCc2cc(C(=O)NCC(C)(C)N3CCOCC3)no2)c(Cl)c1,inhibition,[1],2.39% (inactive)
